Screening data (PubChem BioAssay)
Only some compounds are listed: those with a hit (about 28% of all), similar ones and a draw of the others.
CYP2C19 inhib: blocks human cytochrome P450 2C19 | CYP2C19 Supersomes, luciferin-H EGE luminescence, 30 min | inhibition, % at 5 µM | hit rate 21% among 96,000 | AID 778;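 active = CYP2C19 inhibition above a set limit at 5 µM in the primary screen, cut at about 50% in these data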
CYP2C19 act: activators of human cytochrome P450 2C19; activation factor at 5 µM; 96,000 tested, under 10 active; recombinant CYP2C19, luciferin-H EGE luminescence; hits give high values; 0 = fully inhibited enzyme, 1 = untreated enzyme;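 active = activation factor of at least 2 at 5 µM in the primary screen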
PTK2B oligo ant: blocks oligomerization of human Pyk2 in cells; Q14289; z-score (the deposit names both 25 µM and 10 µM); AID 1347419; hit rate 0.83% among 99,000; Q293 cells, Pyk2 FERM NanoBiT luminescence; hits give low values;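 active = Z-score of -3 or lower, scaled per plate to the spread of control and sample wells; inactive = z-score above -3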;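 note: negative z-score means lost luminescence so less FERM oligomerization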
CYP2C9 inh: blocks human cytochrome P450 2C9. CYP2C9 Supersomes, luciferin-H conversion, luminescence. inhibition, % at 5 µM. hit rate 20% among 96,000. AID 777;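 active = blocking of liver enzyme CYP2C9 beyond about 50% at 5 µM, limit read from the data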
CYP2C9 act: activators of human CYP2C9 | P11712 | recombinant CYP2C9, luciferin-H conversion, luminescence; hits give high values; factor 1 = untreated enzyme, 0 = blocked | activation factor at 5 µM | hit rate 1.4% among 96,000;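 active = activation factor of 2 or more for CYP2C9 at a 5 µM dose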
Numbers stand for hits; - = inactive; . = no result shown.

SMILES | CYP2C19 inhib | CYP2C19 act | PTK2B oligo ant | CYP2C9 inh | CYP2C9 act
COC(=O)c1cc2ccsc2n1CC(=O)N1CCCc2ccccc21 | 95 | - | - | 93 | -
O=S(=O)(Nc1ccc(N2CCOCC2)cc1)c1ccc(Cl)s1 | 100 | - | - | 100 | -
COc1ccccc1CNC(=O)c1cccs1 | - | - | - | - | -
Cn1ncc(Br)c1C(=O)OCC(=O)Nc1nc(-c2ccccc2)cs1 | . | . | - | . | .
O=C(NCC(c1cccnc1)N1CCN(c2ccc(F)cc2)CC1)c1ccccc1 (stereo not drawn) | 54 | - | - | - | -
Cc1cccc(N(CC(=O)NC2CCCC2)C(=O)CS(=O)CC(=O)Nc2ccc3c(c2)OCO3)c1 (stereo not drawn) | - | - | - | 88.4 | -
Cc1nnsc1NC(=O)OCc1ccc(Cl)cc1Cl | 71 | - | - | - | -
CC(C)(C)OC(=O)N1CCC(C(=O)N2CCC[C@H]2C(=O)O)CC1 | - | - | - | - | -
COCCOC(=O)C1=C(C)NC(SCC(=O)NC(C)(C)C)=C(C#N)C1c1ccco1 (stereo not drawn) | 82 | - | . | 86 | -
Cc1ccc(-c2nsc3c(N4CCN(C(=O)c5ccco5)CC4)ncnc23)cc1 | - | - | . | - | -
CCCCn1nnnc1SCC(=O)c1ccc(C)c(C)c1 | 89.8 | - | - | - | -
COC(=O)c1cc2oc3ccccc3c2n1CC(=O)N1CCCc2ccccc21 | - | - | - | - | -
COc1ccc(N2C(=O)NC3CC2(C)Oc2ccc(Br)cc23)cc1OC (stereo not drawn) | - | - | - | 74 | -
CCOC(=O)c1cc(=O)n(Cc2ccccc2C)c2ccccc12 | - | - | - | - | -
N#Cc1ccc(CSc2nnc(COc3ccccc3)n2-c2ccccc2)cc1 | 76.3 | - | - | 66.7 | -
COc1ccc(N2C(=O)C3CCCN3C2c2ccc(F)cc2)cc1Cl (stereo not drawn) | . | . | - | . | .
Cc1ccccc1Cn1c(-c2cncs2)nc2ccccc21 | 75.5 | - | - | - | -
Clc1ccc(-c2csc3ncnc(NCCN4CCOCC4)c23)cc1 | - | - | - | - | -
COc1ccc(C(=O)NCCn2cc(SCC(=O)NCc3ccco3)c3ccccc32)cc1 | 96 | - | - | 85 | -
CCOC(=O)C(Oc1ccc2c(-c3ccccc3)cc(=O)oc2c1C)c1ccccc1 (stereo not drawn) | . | . | - | . | .
CCCCSc1c(C)c2cc3c(cc2[nH]c1=O)OCO3 | 86 | - | - | - | -
Cc1cccc(S(=O)(=O)NCCC(=O)OC(C)C(=O)NC(=O)NC2CCCCC2)c1 (stereo not drawn) | - | - | - | 56.3 | -
COCc1nnc(NC(=O)CSc2ccccc2)s1 | 67 | - | - | - | -
CCn1c(Cc2cccs2)nnc1SCC(=O)Nc1ccc(OC)c(OC)c1 | - | - | - | - | -
CCc1c(C)nc2ncnn2c1NCCc1ccccc1 | 64 | - | - | - | -
SMILES | CYP2C19 inhib | CYP2C19 act | PTK2B oligo ant | CYP2C9 inh | CYP2C9 act
O=C1CSC(c2c(F)cccc2Cl)N1c1cccc(F)c1 (stereo not drawn) | - | - | - | - | 2.1
Cc1nnc(SCCN2CCOCC2)n1C | . | . | - | . | .
COc1ccc(OC2OC3COC(C)(C)OC3C(O)C2NC(C)=O)cc1 (stereo not drawn) | . | . | - | . | .
CCCCNC(=O)CSc1nnc(-c2c[nH]c3ccccc23)n1CC1CCCO1 (stereo not drawn) | 53 | - | - | - | -
Cc1nn(Cc2ccc(F)cc2)c(C)c1NC(=O)c1cnn2c1NC(c1ccccc1)CC2C(F)(F)F (stereo not drawn) | - | - | - | 67 | -
COc1ccc(C2=NN(C(=O)c3cccc([N+](=O)[O-])c3)C(c3cccc([N+](=O)[O-])c3)C2)cc1 (stereo not drawn) | - | - | - | - | -
COc1ccc(CNc2nc3c(c(=O)n(Cc4ccc(F)cc4)c(=O)n3C)n2C)cc1 | 90.8 | - | - | 81.1 | -
Cn1c(=O)c2c(ncn2CC(=O)OCc2ccccc2)n(C)c1=O | - | - | - | 63 | -
COc1ccc(C(=O)Nn2c(SCC(=O)NC3CCCCC3)nc3ccccc3c2=O)cc1 | - | - | - | - | -
Cc1nn(C)cc1C(=O)Nc1cc(Oc2ccc(Cl)cc2)cc([N+](=O)[O-])c1 | - | - | - | 52 | -
CC1CCC(C(C)C)C(OC(=O)COC(=O)c2cccn2C)C1 (stereo not drawn) | 90.8 | - | - | 80.3 | -
CCOC(=O)c1c2ccc(OCC(=O)N/N=C/c3ccccc3C(F)(F)F)cc2n2ccccc12 | - | - | . | 58.7 | -
O=C(CSc1nccn1-c1ccc(F)cc1)Nc1ccc2c(c1)OCO2 | 52 | - | - | - | -
